Assay results published in PubChem BioAssay AID1159580 (chemical genetic matrix, 2015).
Screen size: about 5,500 compounds; about 2,000 (36%) were called active. About 18% were inconclusive and are not listed. Cut-off read from the data, not from the text of the source: active = normalized growth mostly below about 0.91 (no sharp cut-off); inconclusive = no clear call, values can overlap the other calls; inactive = mostly above about 0.92. This is one part of the list.

Test: chemical genetic growth profiling, strain panel (AID 1159580);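 note: tested at 20 µM; growth read once vehicle control cultures reached saturation at 30 °C; 1 = growth at the plate median or of vehicle wells; lower values mean less growth of the strain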
Conditions: S. cerevisiae deletion strains, growth OD

Measured: normalized growth

CC(=O)c1cc(CC=C(C)C)c(O)c(CC=C(C)C)c1
active: locus YBR021W, strain FUR4, active compounds read low 1.42 [resistant] | locus YDR162C, strain NBP2, active compounds read low 0.665 | locus YHR030C, strain SLT2, active compounds read low 0.878
inactive: locus YAL013W, strain DEP1, active compounds read low 0.924 | locus YAL021C, strain ccr4, active compounds read low 1 | locus YAL026C, strain drs2, active compounds read low 1.01 | locus YAL030W, strain snc1, active compounds read low 1.01 | locus YBL061C, strain skt5, active compounds read low 1 | locus YBR009C, strain hhf1, active compounds read low 1 | locus YBR023C, strain chs3, active compounds read low 1 | locus YBR171W, strain sec66, active compounds read low 1.01 | locus YBR229C, strain ROT2, active compounds read low 0.989 | locus YBR231C, strain swc5, active compounds read low 1 | locus YBR279W, strain paf1, active compounds read low 1.02 | locus YCL011C, strain gbp2, active compounds read low 1.01 | locus YCL016C, strain dcc1, active compounds read low 1.01 | locus YCL029C, strain bik1, active compounds read low 0.96 | locus YCL061C, strain MRC1, active compounds read low 1.01 | locus YCL069W, strain vba3, active compounds read low 1 | locus YCR088W, strain abp1, active compounds read low 1 | locus YDL005C, strain med2, active compounds read low 1.02 | locus YDL035C, strain GPR1, active compounds read low 0.947 | locus YDL040C, strain nat1, active compounds read low 1.01 | locus YDL074C, strain BRE1, active compounds read low 0.797 | locus YDL101C, strain DUN1, active compounds read low 0.945 | locus YDL134C, strain PPH21, active compounds read low 0.987 | locus YDL185W, strain tfp1, active compounds read low 0.927 | locus YDL192W, strain arf1, active compounds read low 0.919 | locus YDR001C, strain nth1, active compounds read low 1 | locus YDR069C, strain doa4, active compounds read low 1 | locus YDR101C, strain arx1, active compounds read low 0.969 | locus YDR137W, strain rgp1, active compounds read low 0.939 | locus YDR150W, strain NUM1, active compounds read low 0.969 | locus YDR159W, strain sac3, active compounds read low 1.02 | locus YDR195W, strain ref2 1.06 | locus YDR297W, strain sur2, active compounds read low 1.01 | locus YDR318W, strain mcm21, active compounds read low 0.971 | locus YDR334W, strain swr1, active compounds read low 1.01 | locus YDR335W, strain msn5, active compounds read low 1.02 | locus YDR388W, active compounds read low 0.977 | locus YDR392W, strain spt3, active compounds read low 0.977 | locus YDR502C, strain sam2, active compounds read low 0.955 | locus YEL003W, strain gim4, active compounds read low 1.01 | locus YEL037C, strain rad23, active compounds read low 1 | locus YEL061C, strain CIN8 (second series), active compounds read low 1.01 | locus YEL061C, strain CIN8, active compounds read low 0.989 | locus YER015W, strain faa2, active compounds read low 1 | locus YER016W, strain bim1, active compounds read low 1.01 | locus YER110C, active compounds read low 0.966 | locus YER111C, strain swi4, active compounds read low 1.02 | locus YER155C, strain BEM2 (second series), active compounds read low 1.03 | locus YER155C, strain BEM2, active compounds read low 1 | locus YER167W, strain BCK2, active compounds read low 0.992 | locus YFR010W, strain ubp6, active compounds read low 1.01 | locus YGL078C, strain dbp3, active compounds read low 0.984 | locus YGL086W, strain mad1, active compounds read low 0.953 | locus YGL167C, strain pmr1, active compounds read low 0.987 | locus YGL173C, strain kem1, active compounds read low 1.01 | locus YGL227W, strain vid30, active compounds read low 1.01 | locus YGL240W, strain doc1, active compounds read low 1.03 | locus YGL248W, strain PDE1, active compounds read low 0.93 | locus YGL253W, strain hxk2, active compounds read low 1.01 | locus YGR078C, strain PAC10, active compounds read low 0.922 | locus YGR135W, strain pre9, active compounds read low 0.978 | locus YGR252W, strain gcn5, active compounds read low 0.921 | locus YHR013C, strain ard1, active compounds read low 1.06 | locus YHR027C, strain rpn1, active compounds read low 1 | locus YHR079C, strain IRE1 (second series), active compounds read low 0.97 | locus YHR094C, strain hxt1, active compounds read low 0.982 | locus YHR129C, strain ARP1, active compounds read low 0.97 | locus YHR142W, strain chs7, active compounds read low 0.995 | locus YHR200W, strain rpn10, active compounds read low 0.963 | locus YIL066C, strain RNR3, active compounds read low 0.965 | locus YIL073C, strain SPO22, active compounds read low 0.846 | locus YIL125W, strain kgd1, active compounds read low 0.984 | locus YIR030C, strain dcg1, active compounds read low 0.98 | locus YJL092W, strain hpr5, active compounds read low 1.01 | locus YJL095W, strain BCK1 (second series), active compounds read low 1.01 | locus YJL095W, strain BCK1, active compounds read low 0.9 | locus YJL115W, strain asf1, active compounds read low 1.02 | locus YJL129C, strain trk1, active compounds read low 0.974 | locus YJL134W, strain LCB3, active compounds read low 0.983 | locus YJL154C, strain vps35, active compounds read low 1.02 | locus YJL164C, strain tpk1, active compounds read low 0.999 | locus YJL166W, strain qcr8, active compounds read low 1.02 | locus YJL168C, strain set2, active compounds read low 0.984
